PfHsp40 rescue: rescue of PfHsp40-mediated yeast toxicity. S. cerevisiae expressing PfHsp40, growth rescue, ATP luminescence. growth rescue, % at 12.5 µM. 340,000 tested, 0.68% active; in the data active means growth rescue above about 28%, passing the limit was not always enough;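 further: yeast W303a lacking pdr1 and pdr3 grown in galactose medium; growth measured after three days at 30 °C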
ugtP null kill: compounds lethal to S. aureus RN4220 ugtP deletion mutant; AID 1259309; OD600 growth, 16 h; growth inhibition, % (concentration not given with the values); 330,000 tested, 0.54% active; in the data active means growth inhibition above about 68%;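 further: plate controls were untreated wells for no effect and antibiotic for full effect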
CCHF vOTU inh-1: CCHFV vOTU protease inhibition. Pep-AMC fluorescence. inhibition, % at 11.5 µM. 370,000 tested, 0.55% active. AID 651958; further: 0% = vehicle wells with enzyme and 100% = no enzyme wells
Mtb hypoxia inh: inhibitors of hypoxia-regulated fluorescent reporter in Mycobacterium tuberculosis. M. tuberculosis hypoxia-regulated fluorescent reporter, fluorescence. fluorescence inhibition, % (concentration not given with the values). 300,000 tested, 0.1% active. AID 1159583; in the data active means fluorescence inhibition mostly above about 23%, no sharp cut-off; inactive means mostly below about 17%
Sa RN4220 lethal: S. aureus RN4220 growth inhibition; OD600, 16 h; 330,000 tested, 0.33% active; inhibition, % (concentration not given with the values); in the data active means inhibition above about 85%;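 further: plate controls were untreated cells for no effect and reference antibiotic for full effect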
Vc quorum ag: inducers of Vibrio cholerae quorum light production without autoinducers; V. cholerae BH1578 lux reporter, luminescence, 6 h; activation, % at 18.7 µM; 350,000 tested, 0.16% active; AID 588436; in the data active means activation mostly above about 9.7%, no sharp cut-off
CCHF vOTU inh-2: CCHFV vOTU protease inhibition, confirmation; shares compounds with CCHF vOTU inh-1; 1,900 tested, 17% active; inhibition, % at 11.5 µM; Recombinant CCHFV vOTU, Pep-AMC fluorescence; AID 686976
* hit, by the source's call. In the library only some 1.7% were active in any assay of this set; here they are far more common. Unless noted, no stated cut-off is given here; in the data, active means inhibition above about 30%; inactive means the rest.

Screening CCCCCNC(=O)C(c1ccc(C(F)(F)F)cc1)n1c(=O)c(-c2ccco2)nc2ccccc21 (stereo not given) returned CCHF vOTU inh-1 30.7* and CCHF vOTU inh-2 -20.3.
`Cc1cccc(C)c1NC(=O)C(c1ccc(-c2ccccc2)cc1)n1c(=O)c(-c2ccco2)nc2ccccc21` (stereo not given) gave CCHF vOTU inh-1 32.9* and CCHF vOTU inh-2 -1.6.
`Cc1ccc(NCc2ccccc2O)cc1` gave PfHsp40 rescue -0.6, ugtP null kill 14.5, CCHF vOTU inh-1 -5.2, Mtb hypoxia inh 4.3, Sa RN4220 lethal 5.4 and Vc quorum ag 0.9.
Screening COc1c2c(c(OC)c3c1c(=O)c1ccccc1n3C)OCO2 returned PfHsp40 rescue -1.4, CCHF vOTU inh-1 54.2*, Vc quorum ag inactive and CCHF vOTU inh-2 -19.8.
CC1CN(C(C)CO)C(=O)c2cccc(NC(=O)Nc3ccc(C(F)(F)F)cc3)c2OC1CN(C)Cc1ccc(-c2ccccc2)cc1 (stereo not given) was read as ugtP null kill -0.7, Mtb hypoxia inh 5.5 and Sa RN4220 lethal 1.3.
Screening CCOC(=O)/C=C1\CN(Cc2cc(OC)c(OC)c(OC)c2)S(=O)(=O)c2ccc(C(F)(F)F)cc21 returned PfHsp40 rescue -1.3, CCHF vOTU inh-1 32.6*, Vc quorum ag inactive and CCHF vOTU inh-2 3.4.
For Cc1ccc(NCC(=O)NN=Cc2cccc(Br)c2)cc1 the results were ugtP null kill -13.8, Mtb hypoxia inh -12.8 and Sa RN4220 lethal -6.0.
CC(=NNc1ccc([N+](=O)[O-])cc1)c1ccc(N)cc1 was read as ugtP null kill -6.6, Mtb hypoxia inh 13.9 and Sa RN4220 lethal 2.2.
Screening COC(=O)C1=C(c2ccc(-c3ccccc3)c(F)c2)CC2CCC1N2C(=O)N1CCC(O)CC1 (stereo not given) returned ugtP null kill 1.5, Mtb hypoxia inh 10.1 and Sa RN4220 lethal 8.1.
`COc1ccccc1N1CCN(c2ccc(S(=O)(=O)N3CCN(C)CC3)cn2)CC1` gave PfHsp40 rescue 0.2, ugtP null kill 9.2, CCHF vOTU inh-1 33.0*, Mtb hypoxia inh -1.1, Sa RN4220 lethal 6.7, Vc quorum ag inactive and CCHF vOTU inh-2 -12.3.
For CC1COCC(C)N1C1=C(Cl)C(=O)c2ccccc2C1=O (stereo not given) the results were PfHsp40 rescue -0.1, CCHF vOTU inh-1 86.8*, Vc quorum ag -0.9 and CCHF vOTU inh-2 89.7*.
`CCC(=O)NC(c1cccs1)c1cc([N+](=O)[O-])c2cccnc2c1O` (stereo not given) gave PfHsp40 rescue -0.3, ugtP null kill 98.3*, CCHF vOTU inh-1 38.2*, Mtb hypoxia inh 2.7, Sa RN4220 lethal 95.9*, Vc quorum ag 96.4* and CCHF vOTU inh-2 33.0*.
Screening COc1cc(C=CC(=O)OCC2OC(OC3(CO)OC(CO)C(O)C3O)C(O)C(O)C2O)ccc1O (stereo not given) returned ugtP null kill -3.3, Mtb hypoxia inh 1.6 and Sa RN4220 lethal 2.1.
CCN1CCN(c2ccc(S(=O)(=O)N3CCOCC3)cc2NC(=O)c2ccc(C(F)(F)F)cc2)CC1 was read as PfHsp40 rescue -0.9, ugtP null kill 2.0, CCHF vOTU inh-1 34.5*, Mtb hypoxia inh 7.6, Sa RN4220 lethal 1.9, Vc quorum ag -2.3 and CCHF vOTU inh-2 -11.9.
`O=C(O)c1cc(NN=Cc2cccc3ccccc23)ccc1Cl` gave ugtP null kill 0.3, Mtb hypoxia inh -5.8 and Sa RN4220 lethal 0.9.
For CC(=NNC(=O)c1cccc(Br)c1)c1ccc(Br)cc1 the results were ugtP null kill -1.5, Mtb hypoxia inh 7.6 and Sa RN4220 lethal 0.5.
Screening CC(C)(C)c1ccc(S(=O)(=O)ON=C2CCCCC2c2ccc([N+](=O)[O-])cc2[N+](=O)[O-])cc1 (stereo not given) returned ugtP null kill -3.9, Mtb hypoxia inh 2.5 and Sa RN4220 lethal 2.5.
CC(OC(=O)Cn1ccccc1=O)C(=O)Nc1cc(Cl)cc(Cl)c1 (stereo not given) was read as PfHsp40 rescue -1.4, ugtP null kill -1.2, CCHF vOTU inh-1 -0.6, Mtb hypoxia inh 4.3, Sa RN4220 lethal 4.1 and Vc quorum ag -1.9.
For COC(=O)CC1c2cc(C(F)(F)F)ccc2S(=O)(=O)N1Cc1ccc(OC)cc1 (stereo not given) the results were ugtP null kill 16.0, Mtb hypoxia inh 2.4 and Sa RN4220 lethal 9.2.
CC(C)Oc1ccc(S(=O)(=O)N2CCOCC2)cc1NC(=O)CN1C(=O)c2ccccc2C1=O was read as PfHsp40 rescue -0.2, ugtP null kill 8.4, CCHF vOTU inh-1 35.8*, Mtb hypoxia inh 5.6, Sa RN4220 lethal 3.3, Vc quorum ag inactive and CCHF vOTU inh-2 -20.1.
`O=Nc1c(O)ccc2cc(S(=O)(=O)O)ccc12` gave PfHsp40 rescue 4.6, ugtP null kill 8.3, Mtb hypoxia inh 7.0, Sa RN4220 lethal 3.9 and Vc quorum ag -0.8.
COc1ccc(C(C)=NNc2ncc(Cl)cc2Cl)c(O)c1 was read as ugtP null kill 9.5, Mtb hypoxia inh 2.3 and Sa RN4220 lethal 7.0.
For Cc1ccc(CN(C(=O)C(F)(F)F)C(C(=O)NC2CCCCC2)c2ccco2)cc1 (stereo not given) the results were PfHsp40 rescue 0.1, ugtP null kill 5.0, CCHF vOTU inh-1 29.8*, Sa RN4220 lethal -3.8 and CCHF vOTU inh-2 -6.6.
CCc1cc(C(=O)O)c(NC(=O)/C=C/c2ccc(OC)c(OC)c2)s1 was read as PfHsp40 rescue 0.3, ugtP null kill 1.2, CCHF vOTU inh-1 32.6*, Mtb hypoxia inh 1.2, Sa RN4220 lethal 10.5, Vc quorum ag inactive and CCHF vOTU inh-2 8.8.
Screening COCCNC(=O)NC12CC3(C)CC(C)(CC(C)(C3)C1)C2 returned PfHsp40 rescue 0.9, ugtP null kill 2.5, CCHF vOTU inh-1 35.0*, Mtb hypoxia inh 10.9, Sa RN4220 lethal 8.0, Vc quorum ag inactive and CCHF vOTU inh-2 -4.2.
`O=C(c1ccc(C(F)(F)F)cc1)N1CCC(=O)N([C@H](COCc2ccc(C(F)(F)F)cc2)Cc2ccccc2)CC1` gave CCHF vOTU inh-1 33.7* and CCHF vOTU inh-2 6.7.
For CCN1C(=NCCCOC(C)C)NC(CCc2ccccc2)C(C(=O)NCCCOC(C)C)C1C (stereo not given) the results were ugtP null kill -16.3, Mtb hypoxia inh -4.7 and Sa RN4220 lethal 1.9.
Screening CCOC(=O)C(=NNc1ncnc2ccccc12)c1ccc(OC)cc1 returned ugtP null kill 13.2, Mtb hypoxia inh 0.2 and Sa RN4220 lethal 1.0.

Source: PubChem (several laboratories)
